An excerpt weighted towards active compounds, which were near 2.3% of everything screened.
Tau fluor cs: Counterscreen qHTS for Inhibitors of Tau Fibril Formation, Fluorescence Polarization | tau K18 P301L Alexa594 fluorescence, heparin fibrillization | Potency, µM (highest dose often 57.7 µM), for the others: at the top dose activity change, negative = decrease | hit rate 0.93% among 280,000; note: potency is the fitted concentration of half-maximal effect; nearly all actives have a fitted effect of over 55% in size
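Human tau K18 P301L (15 uM unlabeled, 0.24 uM Alexa 594-labeled) in 100 mM sodium acetate pH 7 with 20 uM heparin, 6 hr at 37 C. ThT 30 uM added, 1 hr ambient; Alexa 594 FP and total fluorescence read at 555/632 nm.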
USP1-UAF1 inh: Inhibitors of USP1/UAF1: Primary Screen; recombinant USP1/UAF1, Ub-Rhodamine cleavage fluorescence; Potency, µM (highest dose often 57.1 µM), inactives show at the top dose activity change, negative = inhibition, hits mostly inhibitors; hit rate 0.23% among 390,000; AID 743255, 2014; note: potency is the fitted concentration of half-maximal effect; nearly all actives have a fitted effect of over 60% in size
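Step one: compound is pinned into 1nM USP1/UAF1 in HEPES pH 7.8 buffer with TCEP. Step two: 15 min room-temperature incubation. Step three: Ub-Rho (150nM final) starts cleavage, tracked by fluorescence over six one-minute reads.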
Tau ThT inhib: qHTS for Inhibitors of Tau Fibril Formation, Thioflavin T Binding. Potency, µM (highest dose often 57.4 µM), for inactives: at the top dose activity, negative = inhibition, actives largely listed as inhibitors. recombinant tau K18 P301L (four-repeat tau fragment), heparin-induced fibrillization, ThT fluorescence. Microtubule-associated protein tau (Homo sapiens), P10636. AID 1460, 2008. hit rate 2.1% among 270,000; note: potency is the fitted concentration of half-maximal effect; nearly all actives have a fitted effect of over 55% in size
Target sequence (P10636 561-689 P618L limits assumed): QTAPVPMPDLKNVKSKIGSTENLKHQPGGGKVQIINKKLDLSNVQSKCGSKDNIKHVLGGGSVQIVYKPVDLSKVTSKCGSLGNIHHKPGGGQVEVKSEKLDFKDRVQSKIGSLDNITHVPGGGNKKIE
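Heparin-induced fibrillization of the P301L-mutant K18 repeat-domain fragment of human tau was followed by ThT binding in quantitative high-throughput format.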
FBPA coupling cs: qHTS Assay for Inhibitors of Fructose-1,6-bisphosphate Aldolase from Giardia Lamblia: Coupling assay counterscreen; coupling enzyme system counterscreen, AmpLite Red fluorescence; activity change, negative = inhibition, % at 58.2 µM, hits read low; hit rate 0.67% among 290,000; AID 2472, 2010; in the data active = activity change below about -30%
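Fluorescence at 525 nm excitation and 598 nm emission measured inhibition of the coupled detection system without aldolase. Compounds (at 57.5 uM final) were preincubated 10 min at room temperature with coupling enzyme reagent before a 20 min substrate/AmpLite Red step.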
Tau fibril FP: qHTS for Inhibitors of Tau Fibril Formation, Fluorescence Polarization; Microtubule-associated protein tau (Homo sapiens), P10636; K18 P301L tau heparin fibrillization, Alexa594 FP, 6 h; Potency, µM (series often up to 57.7 µM), for inactives: top-dose activity, negative = inhibition, usual class: inhibitors; hit rate 0.39% among 280,000; note: potency is the fitted concentration of half-maximal effect; nearly all actives have a fitted effect of over 55% in size
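Steps: dispense K18 P301L tau (15 uM plus 0.24 uM Alexa 594 tracer, final) in pH 7 sodium acetate; add compound; add heparin (20 uM final); incubate 6 hr, 37 C; add ThT (30 uM final); after 1 hr ambient, read FP.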
Numbers without * were called inactive; [ ] = dose if it differs, or a comment. Unless noted, calls come from the whole dose curve; as a rule, active = well fitted curve in the direction sought with a large enough effect; inconclusive = small, poorly fitted or top-dose-only effect, or another doubt; inactive = no such curve, though single readings can be large; an effect the other way counts as inactive or inconclusive. % is set by controls: 0 for no effect and ±100 for the full control effect.

How did Cc1ccc2c(c1)c1c3n2CCN(C(=O)c2ccc(C(F)(F)F)cc2)C3CCC1 (centres undefined) do in these assays?
Tau fluor cs: -19%; USP1-UAF1 inh: -20%; Tau ThT inhib: -9%; Tau fibril FP: 0%

What do the screens show for `Cc1ccn2c(Nc3ccc4c(c3)OCCO4)c(-c3ccc(Cl)s3)nc2c1`?
Tau fluor cs: 7.1µM*[quencher]; USP1-UAF1 inh: -23%; Tau ThT inhib: inconclusive; Tau fibril FP: inconclusive

How did CCOC(=O)C1=C(C)N=c2s/c(=C\c3ccc(OCC(=O)O)cc3)c(=O)n2C1c1ccccc1 (centres undefined) do in these assays?
USP1-UAF1 inh: -11%; FBPA coupling cs: 5

How did Cc1c(C#N)c(O)[nH]c(=O)c1N=Nc1ccc(Cl)c(C(=O)O)c1 do in these assays?
USP1-UAF1 inh: -17%; FBPA coupling cs: -1

How did Nc1scc2c(C(=O)N/N=C/c3ccc(Cl)cc3)nn(-c3ccccc3)c(=O)c12 do in these assays?
Tau fluor cs: inconclusive; USP1-UAF1 inh: inconclusive; Tau ThT inhib: 11µM*; FBPA coupling cs: -48*; Tau fibril FP: inconclusive

What do the screens show for `O=C1CC(c2ccc(O)c(O)c2)Oc2c1ccc(O)c2O` (centres undefined)?
Tau fluor cs: inconclusive; USP1-UAF1 inh: inconclusive; Tau ThT inhib: 16µM*; FBPA coupling cs: -10; Tau fibril FP: inconclusive

What do the screens show for `CCCCCCC(=O)Nc1nc(C)c(-c2csc(Nc3ccccc3OC)n2)s1`?
Tau fluor cs: 14µM*[quencher]; USP1-UAF1 inh: -24%; Tau ThT inhib: inconclusive; FBPA coupling cs: -6; Tau fibril FP: 16%

Results for COc1ccccc1Nc1cc2cc(Br)ccc2c(=O)[nH]1 ?
USP1-UAF1 inh: 4.5µM*

What do the screens show for `COC(=O)c1cc(NC(=O)c2cc(-c3ccccc3Cl)oc2C(F)(F)F)ccc1N1CCOCC1`?
Tau fluor cs: 13µM*[quencher]; USP1-UAF1 inh: -25%; FBPA coupling cs: 3; Tau fibril FP: inconclusive

How did COc1ccccc1N1CCN(C(=O)c2ccc3c(c2)N(Cc2ccccc2)C(=O)c2ccccc2S3(=O)=O)CC1 do in these assays?
Tau fluor cs: -24%; USP1-UAF1 inh: inconclusive; Tau ThT inhib: -6%; Tau fibril FP: 2%

How did NS(=O)(=O)c1ccc(NC2=CC(=O)C(=O)c3ccccc32)cc1 do in these assays?
USP1-UAF1 inh: 8.9µM*; FBPA coupling cs: -71*

Results for CCN1CCN(C(CNS(=O)(=O)c2ccc(C)cc2)c2ccccc2)CC1 (centres undefined) ?
USP1-UAF1 inh: -23%; FBPA coupling cs: 1

Results for COc1ccc(CCN2C(=O)CC(Nc3ccc(N4CCOCC4)cc3)C2=O)cc1OC (centres undefined) ?
Tau fluor cs: -13%; USP1-UAF1 inh: -7%; Tau ThT inhib: 13µM*; FBPA coupling cs: 4; Tau fibril FP: 5%

Results for CCOc1cc(C(=O)NCCc2sc(-c3ccc(F)cc3)nc2C)cc(OCC)c1OCC ?
Tau fluor cs: -15%; USP1-UAF1 inh: inconclusive; Tau ThT inhib: inconclusive; Tau fibril FP: 3%

Results for O=C1CSC(=S)N1N=Cc1ccccc1O ?
USP1-UAF1 inh: -21%

Results for O=[N+]([O-])c1ccc(N/N=C2\CC3CC=CC23)cc1 (centres undefined) ?
Tau fluor cs: inconclusive; USP1-UAF1 inh: 0%; Tau ThT inhib: 14µM*; FBPA coupling cs: 4; Tau fibril FP: 6%

Results for CN(C)CCNC(=O)c1ccc(-n2c(-c3ccccc3)cc3c2CCCCC3)cc1 ?
Tau fluor cs: inconclusive; USP1-UAF1 inh: -11%; Tau ThT inhib: 1%; Tau fibril FP: 22µM*

What do the screens show for `CCOC(=O)Nc1ccc2c(c1)Nc1ccccc1S2`?
Tau fluor cs: 14µM*[quencher]; USP1-UAF1 inh: -13%; Tau ThT inhib: 7.9µM*; FBPA coupling cs: 0; Tau fibril FP: -13%

Results for CC1CCN(S(=O)(=O)c2ccc3c(c2)oc(=O)n3CC(=O)NC(C)c2ccccc2)CC1 (centres undefined) ?
Tau fluor cs: -15%; USP1-UAF1 inh: -2%; Tau ThT inhib: 4%; Tau fibril FP: inconclusive

How did CCOC(=O)C1(C)C=C(Nc2ccc(OC)cc2)C(=O)N1c1ccccc1 (centres undefined) do in these assays?
Tau fluor cs: inconclusive; USP1-UAF1 inh: -25%; Tau ThT inhib: inconclusive; Tau fibril FP: -6%

What do the screens show for `O=C1N=C(O)CN1/N=C/c1ccc(-c2ccc([N+](=O)[O-])cc2)o1`?
Tau fluor cs: -5%; USP1-UAF1 inh: -20%; Tau ThT inhib: 10µM*; Tau fibril FP: 0%

Results for COc1ccccc1NS(=O)(=O)c1cccc(NC(=O)Nc2ccccc2)c1 ?
Tau fluor cs: inconclusive; USP1-UAF1 inh: -3%; Tau ThT inhib: 15%; FBPA coupling cs: 0; Tau fibril FP: inconclusive

What do the screens show for `COc1cc(/C=N/NC(=O)C(=O)/C=C2\NC3(CCCC3)Cc3ccccc32)ccc1O`?
Tau fluor cs: inconclusive; USP1-UAF1 inh: inconclusive; Tau ThT inhib: inconclusive; FBPA coupling cs: 0; Tau fibril FP: inconclusive

What do the screens show for `CC(C)Oc1ccc(CNC(=O)C2CCN(C(=O)N3CC(C)Oc4ccccc43)CC2)cc1` (centres undefined)?
Tau fluor cs: -9%; USP1-UAF1 inh: -3%; Tau ThT inhib: -3%; Tau fibril FP: -5%

What do the screens show for `CCOc1ccc(OCCC(=O)N(CCC(C)C)c2c(N)n(Cc3ccccc3)c(=O)[nH]c2=O)cc1`?
USP1-UAF1 inh: 2%

What do the screens show for `CCCCN(CCCNC(=O)c1cc(Nc2ccc(OC)c(OC)c2)nc2ccccc12)c1ccccc1`?
Tau fluor cs: 7.1µM*[quencher]; USP1-UAF1 inh: -14%; Tau ThT inhib: -16%; Tau fibril FP: 12%

How did CC(C)NCC(O)Cn1c2c(c3ccccc31)CCc1c-2cnn1-c1ccccc1 (centres undefined) do in these assays?
Tau fluor cs: inconclusive; USP1-UAF1 inh: -5%; Tau ThT inhib: 16µM*; FBPA coupling cs: -6; Tau fibril FP: 10%

How did CCc1ccc(/C=C2/SC(N3CCOCC3)=NC2=O)cc1 do in these assays?
Tau fluor cs: 1%; USP1-UAF1 inh: -15%; Tau ThT inhib: -8%; FBPA coupling cs: 5; Tau fibril FP: 7%

What do the screens show for `CCOC(=O)COc1ccccc1C1C(C(=O)OC)=C(C)NC2=C1C(=O)c1ccccc12` (centres undefined)?
Tau fluor cs: 14µM*[quencher]; USP1-UAF1 inh: -33%; Tau ThT inhib: 14µM*; Tau fibril FP: 11%

What do the screens show for `Cc1csc2nc(CSc3nc4ccccc4o3)cn12`?
Tau fluor cs: -9%; USP1-UAF1 inh: -6%; Tau ThT inhib: inconclusive; FBPA coupling cs: -51*; Tau fibril FP: -7%

Compound activity: PubChem BioAssay, National Center for Advancing Translational Sciences (NCATS)
